{
  "source": "PubChem BioAssay AID1159580",
  "about": "(chemical genetic matrix, 2015)",
  "experiment": "chemical genetic growth profiling, strain panel (AID 1159580);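 further: tested at 20 µM; growth read once vehicle control cultures reached saturation at 30 °C; 1 = growth at the plate median or of vehicle wells; lower values mean less growth of the strain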",
  "details": "S. cerevisiae deletion strains, growth OD",
  "note": "About 2,000 (36%) of roughly 5,500 compounds were called active. Inconclusive results (about 18%) are left out. Some of the results follow. Values without a mark were called inactive. No stated cut-off is given here; in the data, active means normalized growth mostly below about 0.91 (no sharp cut-off); inconclusive means no clear call, values can overlap the other calls; inactive means mostly above about 0.92.",
  "data": [
    {"smiles": "C=CCCCCCCCCCCCC(O)CC(O)CO", "note": "(centres undefined) (tested in a mixture with another compound)", "values": [
      {"measurement": "normalized growth", "setting": "locus YBR021W, strain FUR4, active compounds read low", "result": "0.426 (active)"},
      {"measurement": "normalized growth", "setting": "locus YBR229C, strain ROT2, active compounds read low", "result": "0.531 (active)"},
      {"measurement": "normalized growth", "setting": "locus YCL029C, strain bik1, active compounds read low", "result": "0.253 (active)"},
      {"measurement": "normalized growth", "setting": "locus YDL035C, strain GPR1, active compounds read low", "result": "0.359 (active)"},
      {"measurement": "normalized growth", "setting": "locus YDL074C, strain BRE1, active compounds read low", "result": "0.208 (active)"},
      {"measurement": "normalized growth", "setting": "locus YDL101C, strain DUN1, active compounds read low", "result": "0.242 (active)"},
      {"measurement": "normalized growth", "setting": "locus YDL185W, strain tfp1, active compounds read low", "result": "0.611 (active)"},
      {"measurement": "normalized growth", "setting": "locus YDL192W, strain arf1, active compounds read low", "result": "0.231 (active)"},
      {"measurement": "normalized growth", "setting": "locus YDR101C, strain arx1, active compounds read low", "result": "0.471 (active)"},
      {"measurement": "normalized growth", "setting": "locus YDR150W, strain NUM1, active compounds read low", "result": "0.637 (active)"},
      {"measurement": "normalized growth", "setting": "locus YDR162C, strain NBP2, active compounds read low", "result": "0.281 (active)"},
      {"measurement": "normalized growth", "setting": "locus YDR318W, strain mcm21, active compounds read low", "result": "0.224 (active)"},
      {"measurement": "normalized growth", "setting": "locus YDR388W, active compounds read low", "result": "0.496 (active)"},
      {"measurement": "normalized growth", "setting": "locus YDR502C, strain sam2, active compounds read low", "result": "0.347 (active)"},
      {"measurement": "normalized growth", "setting": "locus YEL061C, strain CIN8, active compounds read low", "result": "0.177 (active)"},
      {"measurement": "normalized growth", "setting": "locus YER110C, active compounds read low", "result": "0.27 (active)"},
      {"measurement": "normalized growth", "setting": "locus YER155C, strain BEM2, active compounds read low", "result": "0.0936 (active)"},
      {"measurement": "normalized growth", "setting": "locus YER167W, strain BCK2, active compounds read low", "result": "0.276 (active)"},
      {"measurement": "normalized growth", "setting": "locus YGL078C, strain dbp3, active compounds read low", "result": "0.465 (active)"},
      {"measurement": "normalized growth", "setting": "locus YGL086W, strain mad1, active compounds read low", "result": "0.145 (active)"},
      {"measurement": "normalized growth", "setting": "locus YGL248W, strain PDE1, active compounds read low", "result": "0.165 (active)"},
      {"measurement": "normalized growth", "setting": "locus YGR135W, strain pre9, active compounds read low", "result": "0.335 (active)"},
      {"measurement": "normalized growth", "setting": "locus YGR252W, strain gcn5, active compounds read low", "result": "0.407 (active)"},
      {"measurement": "normalized growth", "setting": "locus YHR030C, strain SLT2, active compounds read low", "result": "0.21 (active)"},
      {"measurement": "normalized growth", "setting": "locus YHR079C, strain IRE1 (second series), active compounds read low", "result": "0.253 (active)"},
      {"measurement": "normalized growth", "setting": "locus YHR094C, strain hxt1, active compounds read low", "result": "0.198 (active)"},
      {"measurement": "normalized growth", "setting": "locus YHR129C, strain ARP1, active compounds read low", "result": "0.248 (active)"},
      {"measurement": "normalized growth", "setting": "locus YHR200W, strain rpn10, active compounds read low", "result": "0.328 (active)"},
      {"measurement": "normalized growth", "setting": "locus YIL066C, strain RNR3, active compounds read low", "result": "0.217 (active)"},
      {"measurement": "normalized growth", "setting": "locus YIL073C, strain SPO22, active compounds read low", "result": "0.544 (active)"},
      {"measurement": "normalized growth", "setting": "locus YIL125W, strain kgd1, active compounds read low", "result": "0.288 (active)"},
      {"measurement": "normalized growth", "setting": "locus YIR030C, strain dcg1, active compounds read low", "result": "0.341 (active)"},
      {"measurement": "normalized growth", "setting": "locus YJL095W, strain BCK1, active compounds read low", "result": "0.139 (active)"},
      {"measurement": "normalized growth", "setting": "locus YJL134W, strain LCB3, active compounds read low", "result": "0.273 (active)"},
      {"measurement": "normalized growth", "setting": "locus YJL168C, strain set2, active compounds read low", "result": "0.521 (active)"},
      {"measurement": "normalized growth", "setting": "locus YJL187C, strain SWE1 (second series), active compounds read low", "result": "0.386 (active)"},
      {"measurement": "normalized growth", "setting": "locus YKL009W, strain mrt4, active compounds read low", "result": "0.274 (active)"},
      {"measurement": "normalized growth", "setting": "locus YKL068W, active compounds read low", "result": 1},
      {"measurement": "normalized growth", "setting": "locus YKL085W, strain MDH1 (second series), active compounds read low", "result": "0.343 (active)"},
      {"measurement": "normalized growth", "setting": "locus YKL085W, strain MDH1, active compounds read low", "result": "0.343 (active)"},
      {"measurement": "normalized growth", "setting": "locus YKR001C, strain vps1, active compounds read low", "result": "0.123 (active)"},
      {"measurement": "normalized growth", "setting": "locus YLR039C, strain RIC1, active compounds read low", "result": "0.46 (active)"},
      {"measurement": "normalized growth", "setting": "locus YLR058C, strain SHM2, active compounds read low", "result": "0.301 (active)"},
      {"measurement": "normalized growth", "setting": "locus YLR102C, strain apc9, active compounds read low", "result": "0.225 (active)"},
      {"measurement": "normalized growth", "setting": "locus YLR262C, strain YPT6, active compounds read low", "result": "0.355 (active)"},
      {"measurement": "normalized growth", "setting": "locus YLR268W, strain sec22, active compounds read low", "result": "0.308 (active)"},
      {"measurement": "normalized growth", "setting": "locus YLR330W, strain CHS5, active compounds read low", "result": "0.097 (active)"},
      {"measurement": "normalized growth", "setting": "locus YLR371W, strain rom2, active compounds read low", "result": "0.204 (active)"},
      {"measurement": "normalized growth", "setting": "locus YLR418C, strain cdc73, active compounds read low", "result": "0.186 (active)"},
      {"measurement": "normalized growth", "setting": "locus YML016C, strain PPZ1, active compounds read low", "result": "0.218 (active)"},
      {"measurement": "normalized growth", "setting": "locus YML032C, strain rad52, active compounds read low", "result": "0.201 (active)"},
      {"measurement": "normalized growth", "setting": "locus YML124C, strain tub3, active compounds read low", "result": "0.503 (active)"},
      {"measurement": "normalized growth", "setting": "locus YMR078C, strain ctf18, active compounds read low", "result": "0.125 (active)"},
      {"measurement": "normalized growth", "setting": "locus YMR223W, strain ubp8, active compounds read low", "result": "0.159 (active)"},
      {"measurement": "normalized growth", "setting": "locus YMR263W, strain SAP30, active compounds read low", "result": "0.32 (active)"},
      {"measurement": "normalized growth", "setting": "locus YMR307W, strain GAS1, active compounds read low", "result": "0.241 (active)"},
      {"measurement": "normalized growth", "setting": "locus YNL067W, strain RPL9B, active compounds read low", "result": "0.56 (active)"},
      {"measurement": "normalized growth", "setting": "locus YNL153C, strain GIM3, active compounds read low", "result": "0.365 (active)"},
      {"measurement": "normalized growth", "setting": "locus YNL233W, strain BNI4, active compounds read low", "result": "0.141 (active)"},
      {"measurement": "normalized growth", "setting": "locus YNL250W, strain rad50, active compounds read low", "result": "0.734 (active)"},
      {"measurement": "normalized growth", "setting": "locus YNL271C, strain bni1, active compounds read low", "result": "0.526 (active)"},
      {"measurement": "normalized growth", "setting": "locus YNL298W, strain CLA4, active compounds read low", "result": "0.384 (active)"},
      {"measurement": "normalized growth", "setting": "locus YNL307C, strain MCK1, active compounds read low", "result": "0.0684 (active)"},
      {"measurement": "normalized growth", "setting": "locus YNR052C, strain pop2, active compounds read low", "result": "0.426 (active)"},
      {"measurement": "normalized growth", "setting": "locus YOL006C, strain TOP1, active compounds read low", "result": "0.149 (active)"},
      {"measurement": "normalized growth", "setting": "locus YOL012C, strain htz1", "result": 1.15},
      {"measurement": "normalized growth", "setting": "locus YOL147C, strain pex11, active compounds read low", "result": "0.104 (active)"},
      {"measurement": "normalized growth", "setting": "locus YOR061W, strain CKA2, active compounds read low", "result": "0.0632 (active)"},
      {"measurement": "normalized growth", "setting": "locus YOR069W, strain VPS5, active compounds read low", "result": "0.559 (active)"},
      {"measurement": "normalized growth", "setting": "locus YOR136W, strain idh2, active compounds read low", "result": "0.136 (active)"},
      {"measurement": "normalized growth", "setting": "locus YOR144C, strain elg1, active compounds read low", "result": "0.236 (active)"},
      {"measurement": "normalized growth", "setting": "locus YOR184W, strain ser1, active compounds read low", "result": "0.129 (active)"},
      {"measurement": "normalized growth", "setting": "locus YOR316C, strain cot1, active compounds read low", "result": "0.354 (active)"},
      {"measurement": "normalized growth", "setting": "locus YPL241C, strain CIN2, active compounds read low", "result": "0.114 (active)"},
      {"measurement": "normalized growth", "setting": "locus YPR119W, strain clb2, active compounds read low", "result": "0.148 (active)"},
      {"measurement": "normalized growth", "setting": "locus YPR141C, strain kar3, active compounds read low", "result": "0.824 (active)"},
      {"measurement": "normalized growth", "setting": "locus YPR163C, strain tif3, active compounds read low", "result": "0.205 (active)"},
      {"measurement": "normalized growth", "setting": "locus YPR167C, strain met16, active compounds read low", "result": "0.203 (active)"},
      {"measurement": "normalized growth", "setting": "strain wtn01, active compounds read low", "result": "0.337 (active)"}
    ]}
  ]
}
